From PubChem BioAssay AID624404 (Broad Institute, 2012)
Among all 1,800 compounds or so, about 710 (39%) were called active. Roughly 28% stayed inconclusive and do not appear here.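 The calls were made as follows: active = luciferase signal rise whose fitted curve crosses a set activity limit at or below the top valid tested dose; inconclusive = flat fit with 30 to 70% rise, or poor fit; inactive = signal falling, flat within 30%, or crossing above top dose.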 A selection follows. Entries with a potency or affinity are not part of this list.

test: luciferase activators in glycosylation-insensitive reporter cells, dose response, counter-screen for N-linked glycosylation inhibitor project, D54 LucT cells, luminescence, cherry pick (AID 624404); conditions: D54 LucT luciferase reporter counterscreen, 24 h; series mostly up to 19.5 µM; activity increase (luciferase signal): at the top concentration;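 also: 0% = median neutral control signal and 100% = twice that signal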

SMILES | activity increase (luciferase signal)
COc1ccc(S(=O)(=O)Nc2c(C(=O)O)[nH]c3ccc(OC)cc23)c(OC)c1 | 26.5% (inactive)
Cc1ccc(NC(=O)c2cc(S(=O)(=O)N(C)C)ccc2N2CCCC2)cc1F | 18.8% (inactive)
COc1cc(-c2noc(C)c2/C=C/c2ccc(OC(C)=O)cc2)cc(OC)c1OC | 11.2% (inactive)
COc1cc(NC(=O)c2cc(-c3ccccc3)nc3c2cnn3C(C)C)cc(OC)c1OC | -29.9% (inactive)
NC(=O)c1cccc(Nc2nc(C(N)CCc3ccccc3)cs2)n1 (stereo not given) | 7.8% (inactive)
CCOC(=O)C1CCN(S(=O)(=O)Cc2ccccc2)CC1 | 46% (inactive)
O=C1CCCC2=C1C(c1ccco1)Nc1ccc(C(=O)c3ccccc3)cc1N2 (stereo not given) | 41.2% (inactive)
CCCn1c2ccccc2c2cnn(CC(=O)NC3CCCC(C)C3C)c(=O)c21 (stereo not given) | -3.18% (inactive)
COc1ccc(OC)c(N(CC(=O)Nc2cccnc2)S(=O)(=O)c2ccc(C)cc2)c1 | 4.3% (inactive)
COc1ccc(N(CC(=O)Nc2cc(Cl)ccc2OC)S(=O)(=O)c2c(C)noc2C)cc1 | -20.4% (inactive)
CCOc1ccccc1NC(=O)CN(c1ccc(OC)cc1)S(=O)(=O)c1c(C)noc1C | 52.5% (inactive)
CN(C)Cc1c(O)ccc2c1O/C(=C\C=C\c1ccccc1)C2=O | 31.8% (inactive)
O=C(CCl)N1CCCC1c1ccc2c(c1)OCCO2 (stereo not given) | -11.8% (inactive)
COc1ccc(/C=N/NC(=O)c2ccc(COc3ccccc3Cl)o2)c(OC)c1C | 27.4% (inactive)
CC(C)C(=O)Nc1ccc(C(=O)N/N=C/c2cc(Br)cc(Br)c2O)cc1 | 11.7% (inactive)
Cc1cc2nnc(SCC(=O)NCc3cccs3)n2c2ccccc12 | 45.3% (inactive)
CNC(=O)c1cccc2nc3ccccc3nc12 | -11.8% (inactive)
Cc1cc(C)c(C)c(OC(=O)c2sc(Cl)nc2C)c1 | -28.2% (inactive)
CCOC(=O)c1ccc(Oc2cc(C)nc(SC)n2)cc1 | -2.48% (inactive)
CCOC(=O)c1ccc(N=c2sc(C(=O)OC)cc(=O)n2Cc2ccco2)cc1 | -0.7% (inactive)
CCn1cc([N+](=O)[O-])c(C(=O)Nc2nc(-c3ccc(C)c(C)c3)c(C)s2)n1 | -9.26% (inactive)
COc1cccc(Oc2ccc(C(F)(F)F)cc2NC(=O)CN2C(=O)NC3(CCCC3)C2=O)c1 | 19.9% (inactive)
COC(=O)c1cc(OC)c(OC)cc1NC(=S)NC(=O)c1ccco1 | 17.6% (inactive)
CCN(CC)CCCNc1nc2ccccc2c2nc(-c3ccncc3)nn12 | -2.43% (inactive)
CN(C)CCOc1nc(-c2ccccc2)nc2c1oc1ccccc12 | 14.3% (inactive)

SMILES | activity increase (luciferase signal)
c1ccc(CNc2nc(NCCc3ccncc3)c3sccc3n2)cc1 | -4.58% (inactive)
CN(C)CCCNc1c2c(nc3ccccc13)CCC2 | 0% (inactive)
Cc1cc(NCCCN(C)C)n2c(nc3ccccc32)c1C#N | -10.7% (inactive)
O=C(CSc1ncnc2nc[nH]c12)c1ccc([N+](=O)[O-])cc1 | -6.76% (inactive)
COc1cc(COCC(O)CN2CCN(CCN3C(=O)c4cccc5cccc(c45)C3=O)CC2)cc(OC)c1OC (stereo not given) | -1.72% (inactive)
COc1cc(C(=O)OCC(=O)c2cc(C)n(C)c2C)cc(OC)c1OC | 13.5% (inactive)
C=CCOc1ccc2nc(NC(=O)OC)[nH]c2c1 | 11.3% (inactive)
Cc1noc2ncnc(Sc3ccccc3Cl)c12 | 39.8% (inactive)
CCc1nn2c(N(C)CCO)cc(C)nc2c1-c1ccc(F)cc1 | 3.57% (inactive)
OC1CCCN(Cc2c3ccccc3cc3ccccc23)C1 (stereo not given) | 36% (inactive)
CN(C)CCNC(=O)c1cccc2nc3c(ccc4ccccc43)nc12 | 34.8% (inactive)
CCOC(=O)c1cnc2c(C)cc(C)cc2c1NCCCN1CCOCC1 | 34.1% (inactive)
CCOC(=O)c1cc2sccc2n1CC(=O)N1CCc2ccccc21 | 38.1% (inactive)
COc1cc(-c2noc(C)c2/C=C/c2ccc(N)cc2)cc(OC)c1OC | 4.57% (inactive)
Cc1ccc(Nc2nnc(SCC(=O)Nc3ncc(S(=O)(=O)c4ccc([N+](=O)[O-])cc4)s3)s2)cc1 | 35.6% (inactive)
CCOC(=O)c1c(C)oc2c(F)c(F)c(F)c(F)c2c1=O | -70.7% (inactive)
CCOc1ccc2c(c1)C(=NNC(=O)c1ccncc1)c1cc(OCC)ccc1-2 | -20.8% (inactive)
CNc1ccc(Br)cc(C(=O)/C=C/c2cccc(OC)c2OC)c1=O | 17.9% (inactive)
CCN(CC)C(=O)CSc1nc2c(sc(=S)n2-c2ccccc2)c(=O)n1Cc1ccco1 | -39.3% (inactive)
COc1ccc(C(=O)CSc2nn3c(=O)c(C(C)(C)C)nnc3s2)cc1 | 22.2% (inactive)
COC(=O)c1ccc2c(=O)n(Cc3ccco3)c(SCC(=O)Nc3cc(C)on3)nc2c1 | -15.7% (inactive)
CCOC(=O)c1ccc(/C=C2/C=C(c3ccccc3)N(c3ccc(Cl)c(C(=O)O)c3)C2=O)cc1 | -17% (inactive)
Cn1c(N)c(C(=O)COC(=O)c2cc(S(=O)(=O)N3CCOCC3)ccc2F)c(=O)n(C)c1=O | 4.76% (inactive)
Cc1ccc(Cl)cc1N1CCN(S(=O)(=O)c2ccc(-c3ccc(=O)[nH]n3)o2)CC1 | 30.2% (inactive)
CCCn1c(=N)n(CC(=O)c2ccc([N+](=O)[O-])cc2)c2ccccc21 | 58.5% (inactive)
